# Results from the supplement of paper PMC3414501.
# Where a name gives a salt, the structure may show the parent alone.
# What was measured:
# [1] = test system: S. cerevisiae SK1 pCDA2-eGFP (USY613), sporulating; experiment: CDA2-GFP sporulation assay sensitivity score (z-score vs DMSO controls); higher = stronger inhibition of sporulation, active = hit call of the paper;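 note: active if sensitivity score above 5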
# [2] = test system: S. cerevisiae AD1-9 (efflux-pump deficient), vegetative growth in YPD; experiment: growth sensitivity score (doubling time z-score vs DMSO controls); higher = slower growth, strongly negative scores also mark growth inhibition (complete suppression), active = hit call of the paper
# Summary of the method: (§1)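 Rich medium in microtiter plates was seeded with Saccharomyces cerevisiae strains BY4741 and AD1-9 at an OD600 of 0.065, and compounds were added as a 1:100 dilution of DMSO stock. A Tecan GENios reader recorded optical density every 15 min for 24 hours, with eight solvent-only wells in each experiment. Average doubling time was the time to reach a set generation point divided by generation number. The growth sensitivity score was the compound mean minus the solvent-only mean, divided by the solvent-only standard deviation.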
# [3] = test system: S. cerevisiae BY4741 (wild-type), vegetative growth in YPD; experiment: as above
# Summary of the method: as §1
Compound,CDA2-GFP sporulation assay sensitivity score [1],growth sensitivity score [2],growth sensitivity score [3]
"CN1CCC(=C2c3ccccc3CCc3sccc32)CC1 [Pizotyline] (stock concentration (mM, diluted 1:100): 10)",-0.44 (inactive),161 (active),5.7 (active)
"O=C(O)c1cc(/N=N/c2ccc(S(=O)(=O)Nc3ccccn3)cc2)ccc1O [Sulfasalazine] (stock concentration (mM, diluted 1:100): 10)",2.13 (inactive),-2.95,-2.26
"CN1CCN(c2nc3cc(C(F)(F)F)ccc3n3cccc23)CC1 (stock concentration (mM, diluted 1:100): 10)",,,351 (active)
"CCc1c2c(nc3ccc(OC(=O)N4CCC(N5CCCCC5)CC4)cc13)-c1cc3c(c(=O)n1C2)COC(=O)[C@]3(O)CC [Irinotecan hydrochloride] (stock concentration (mM, diluted 1:100): 8.7)",,2.14 (active),-1.27 (inactive)
"C[C@H]1[C@H](OC(=O)CCC(=O)O)O[C@@H]2O[C@@]3(C)CC[C@H]4[C@H](C)CC[C@@H]1[C@@]24OO3 [Artesunate] (stock concentration (mM, diluted 1:100): 10)",0.74 (inactive),23.2 (active),2.81 (active)
"COC(=O)Nc1nc2cc(C(=O)c3ccc(F)cc3)ccc2[nH]1 [Flubendazole] (stock concentration (mM, diluted 1:100): 10)",0.4 (inactive),12.3 (active),2.6 (active)
"Nc1ncnc2c1ncn2[C@@H]1O[C@H](CO)C[C@@H]1O [3-Deoxydenosine] (stock concentration (mM, diluted 1:100): 10)",19.9 (active),110 (active),1.06 (inactive)
"Cc1cc2c(s1)Nc1ccccc1N=C2N1CCN(C)CC1 [Olanzapine] (stock concentration (mM, diluted 1:100): 9.9)",2.56 (inactive),-0.74 (inactive),-0.76 (inactive)
"COCc1c(C(C)C)nc(C(C)C)c(/C=C/[C@@H](O)C[C@@H](O)CC(=O)O)c1-c1ccc(F)cc1 [Cerivastatin] (stock concentration (mM, diluted 1:100): 10)",0.79 (inactive),,28.6 (active)
"C[C@]12C[C@H](O)[C@H]3[C@@H](CCC4=CC(=O)CC[C@@]43C)[C@@H]1CC[C@@H]2C(=O)CO [Corticosterone] (stock concentration (mM, diluted 1:100): 10)",3.57 (inactive),2.14 (active),-0.97 (inactive)
"Cc1c(C(=O)NN2CCCCC2)nn(-c2ccc(Cl)cc2Cl)c1-c1ccc(I)cc1 (stock concentration (mM, diluted 1:100): 10)",-0.97 (inactive),,-2.45
"CC(C)c1ccc2c(c1)c(SC(C)(C)C)c(CC(C)(C)C(=O)O)n2Cc1ccc(Cl)cc1 [Tocris-1311] (stock concentration (mM, diluted 1:100): 10)",11.2 (active),6.29 (active),-0.4 (inactive)
"COc1ccc(/C=C/C(=O)Nc2ccccc2C(=O)O)cc1OC [Tranilast] (stock concentration (mM, diluted 1:100): 10)",0.24 (inactive),-1.78 (inactive),-0.6 (inactive)
"OCCN1C[C@H](O)[C@@H](O)[C@H](O)[C@H]1CO [Miglitol] (stock concentration (mM, diluted 1:100): 10)",1.46 (inactive),-2.16,-1.34 (inactive)
"CC(=O)Oc1ccccc1C(=O)Nc1ncc([N+](=O)[O-])s1 [Nitazoxanide] (stock concentration (mM, diluted 1:100): 10)",7.92 (active),0.16 (inactive),1.77 (inactive)
"CC(=O)CCCCn1c(=O)c2c(ncn2C)n(C)c1=O [Pentoxifylline] (stock concentration (mM, diluted 1:100): 10)",0.09 (inactive),-1.09 (inactive),-0.51 (inactive)
"O=C(O)CCNC(=O)c1ccc(/N=N/c2ccc(O)c(C(=O)O)c2)cc1 [Balsalazide] (stock concentration (mM, diluted 1:100): 10)",1.1 (inactive),-1.86 (inactive),-1.09 (inactive)
"COc1ccc(CCN(C)CCCC(C#N)(c2ccc(OC)c(OC)c2)C(C)C)cc1OC (stereo unspecified) (stock concentration (mM, diluted 1:100): 10)",2.38 (inactive),,0.01 (inactive)
"Clc1ccccc1CN1CCc2sccc2C1 [Ticlopidine hydrochloride] (stock concentration (mM, diluted 1:100): 8.7)",2.24 (inactive),1.32 (inactive),0.36 (inactive)
"COc1ccccc1N1CCN(CC(O)COc2cccc3ccccc23)CC1 (stereo unspecified) [Naftopidil] (stock concentration (mM, diluted 1:100): 10)",9.59 (active),,7.62 (active)
"CN(C)[C@@H]1C(O)=C(C(=O)NCN2CCCC2)C(=O)[C@@]2(O)C(O)=C3C(=O)c4c(O)cccc4[C@@](C)(O)[C@H]3C[C@@H]12 [Rolitetracycline] (stock concentration (mM, diluted 1:100): 10)",,-1.77 (inactive),-1.17 (inactive)
"CCOC(=O)C1=C(COCCN)NC(C)=C(C(=O)OC)C1c1ccccc1Cl (stereo unspecified) [Amlodipine base] (stock concentration (mM, diluted 1:100): 13.9)",5.4 (active),,14.2 (active)
"CCCCCCNC(=O)n1cc(F)c(=O)[nH]c1=O [Carmofur] (stock concentration (mM, diluted 1:100): 10.3)",0.49 (inactive),22.8 (active),37.2 (active)
"C[C@H](N[C@@H](CCc1ccccc1)C(=O)O)C(=O)N1CCC[C@H]1C(=O)O [Enalaprilat] (stock concentration (mM, diluted 1:100): 10)",1.04 (inactive),-0.82 (inactive),0.34 (inactive)
"CC[C@@]1(O)C(=O)OCc2c1cc1n(c2=O)Cc2cc3c(CN(C)C)c(O)ccc3nc2-1 [Topotecan hydrochloride] (stock concentration (mM, diluted 1:100): 9.2)",,4.71 (active),-1.34 (inactive)
"C/C=C1\[C@H]2C=C(C)C[C@]1(N)c1ccc(=O)[nH]c1C2 [Huperzine a] (stock concentration (mM, diluted 1:100): 10)",3.17 (inactive),1.24 (inactive),-1.79 (inactive)
"CC(C)c1ccc2oc3nc(N)c(C(=O)O)cc3c(=O)c2c1 [Amlexanox] (stock concentration (mM, diluted 1:100): 10)",-0.73 (inactive),0.42 (inactive),1.8 (inactive)
"C[C@@H](c1ncncc1F)[C@](O)(Cn1cncn1)c1ccc(F)cc1F [Voriconazole] (stock concentration (mM, diluted 1:100): 9.9)",-0.46 (inactive),20.3 (active),43.3 (active)
"CN(CCCN1c2ccccc2CCc2ccccc21)CC(=O)c1ccc(Cl)cc1 [Lofepramine] (stock concentration (mM, diluted 1:100): 10)",,51.9 (active),3.15 (active)
